This is part of a sample that, as a whole, favours compounds with a hit. Of some 83,000 tested, about 20% had one in any assay.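 A percent growth of 40 corresponds to 60% growth inhibition; 0 means no net growth; -100 means all cells died. Active threshold: below 10.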 Active and inactive are the calls of the source.

The test concerns MDA-MB-468 breast. Nature of the test: NCI-60 one-dose screen, 48 h (100 = growth as untreated, 0 = no growth, -100 = all killed). The settings on record: 10 µM unless noted.
Consider `COc1ccc(-c2cncn2-c2ccc(-c3nc4cc(OC)c(OC)c(OC)c4s3)cc2)cc1N`, for which the growth was 78.4% (inactive). In the case of `O=C(NCC(c1ccsc1)N1CCCCCC1)c1ccc(C(F)(F)F)cc1` (stereo not given) it was 95.3% (inactive). The result for `Cc1c(Cl)cc(-n2c(=O)c3ccccc3c3ccccc3c2=O)cc1Cl` reads 128% (inactive); that for `Cc1c2c(cc3c1[nH]c1ccccc13)C=NCC2`, 80.2% (inactive); that for `CCCN1CCN(c2ccc3nc(-c4ccc5nc(-c6ccc(C(F)(F)F)cc6)[nH]c5c4)[nH]c3c2)CC1`, -63.6% (active). For the compound `COC[C@]12CCC(C)(C)C[C@H]1C1=CC[C@@H]3[C@@]4(C)CCCNC(C)(C)[C@@H]4CC[C@@]3(C)[C@]1(C)CC2`, the growth is -82.1% (active). The result for `c1ccc2c(-c3nc(N4CCOCC4)c4c5c(sc4n3)CCCCCC5)cccc2c1` reads 95.1% (inactive).

For the compound `Clc1ccc(/C=C2\CCCC3C2=Nc2ccccc2NC3c2ccc(Cl)cc2)cc1` (stereo not given), the growth is 60% (inactive). `COc1ccc(/C(C#N)=C2C=C/C(=N/O)c3ccccc3\2)cc1`: the growth is 37.1% (inactive). With `CN(C)CCn1c2ccc(N)cc2c2nc3ccccc3nc21`, the growth is 23.7% (inactive). Take `COc1cc(/C=C/c2cc(/C=C/c3ccc(O)c(OC)c3)n(-c3ccccc3)c(=O)n2)ccc1O`: the growth is 63% (inactive). `CC(C)c1ccc(NC(=O)Nc2ccc(NC(=O)CCCC(=O)NOCc3ccccc3)cc2)cc1`: the growth is 85% (inactive). In the case of `Nc1cc2[nH]c(=O)c3ccccc3c2cc1Br`, the growth is -50.6% (active). For `CC(C)N1CC(=O)N2CSCC2C1=O` (stereo not given), the growth is 92.6% (inactive).

Consider `C=C(C)[C@@H]1CC[C@]2(C(=O)NCC(=O)OC)CC[C@]3(C)[C@H](CC[C@@H]4[C@@]5(C)Cc6c([nH]c7ccccc67)C(C)(C)[C@@H]5CC[C@]43C)[C@@H]12`, for which the growth is 55.1% (inactive). The result for `CCn1c(C)nc2cc(C(N)=O)ccc21` reads 102% (inactive); that for `O=C(/C=C/C12c3ccccc3C(c3ccccc31)C1C(=O)NC(=O)C12)c1ccncc1` (stereo not given), 6.35% (active). With `C[C@@H]1N=C(c2ccc3ccccc3n2)Nc2nc3ccccn3c2C1=O`, the growth was 107% (inactive). The result for `CC(C)(C)n1cc(-c2ccnc(NCCCNS(=O)(=O)c3ccc(F)cc3)c2)c(-c2cccc(O)c2)n1` reads 24.3% (inactive); that for `COc1ccc(C2C3=C(COC3=O)N(CCO)c3cc4c(cc32)OCO4)cc1OC` (stereo not given), 8.1% (active); that for `COc1ccc(CCN2CCCn3c2nc2ccccc2c3=O)cc1`, -14% (active). In the case of `Cc1ccc(C(=O)Nc2ccccc2C(=O)N/N=C(\c2ccccc2)c2ccccn2)cc1`, the growth is -1.12% (active). With `N#Cc1c(-c2ccc(F)cc2)nc(N/N=C/c2cccc(O)c2)nc1N1CCOCC1`, the growth is 81.1% (inactive).

For `C#Cc1nc(/C=C\CCCCCCC(=O)NO)cs1`, the growth was 23.1% (inactive). The result for `CCC(O)(C(c1ccccc1)c1ccccn1)C(c1ccccc1)c1ccccn1` (stereo not given) reads 114% (inactive); that for `COc1ccc(/C(=C\c2ccc3c(c2)OCO3)C(=O)Nc2nc3ccccc3s2)cc1`, 114% (inactive); that for `CCN1C(=O)N(CC)C2Nn3c(s/c(=C\c4cccc([N+](=O)[O-])c4)c3=O)=NC21` (stereo not given), 28.8% (inactive). In the case of `COc1ccc(C(=O)/C=C/c2ccccc2)cc1S(N)(=O)=O` it was 66.1% (inactive).

For `Cc1ccccc1-c1cc(Cc2ccccc2O)c(=O)[nH]n1`, the growth is 170% (inactive). For `CC1Cc2ccc(OCCN(C)C)cc2C1=O` (stereo not given), the growth was 96.2% (inactive).

`c1ccc2c(-c3c4ccsc4cc4[nH]c5ccccc5c34)c[nH]c2c1`: the growth was 15.7% (inactive). Take `COc1cc(/C=C/c2nc(Nc3ccc(S(=O)(=O)Nc4cc(C)on4)cc3)c3ccccc3n2)ccc1O`: the growth is -7.09% (active). In the case of `CCOC(=O)c1cn2c3c(cccc3c1=O)C(=O)/C(=C/c1cccc(Cl)c1Cl)C2` it was 106% (inactive); in that of `COc1ccc(Nc2ncnc3c2c(SC)nn3-c2ccccc2)cc1`, 69.2% (inactive); in that of `CCOc1ccc2nc(-c3cccc(OCC(=O)NC(C)C)c3)nc(Nc3ccc(-c4cn[nH]c4)cc3)c2c1`, 21% (inactive). The result for `COc1ncnc2c1cnn2C` reads 106% (inactive). Take `COc1cc(/C=C/c2cn[nH]c2-c2ccc(C)cc2)cc(OC)c1OC`: the growth is 12.9% (inactive).

In the case of `COc1ccc(-c2c(NC(=O)Nc3ccc(Cl)c(C(F)(F)F)c3)cnn2-c2ccc(S(N)(=O)=O)cc2)cc1`, the growth was 26.7% (inactive).

Turning to `CC1=CC[C@@H]2C(C)(C)[C@@H](O)CC[C@@]2(C)[C@@H]1COc1ccc2ccc(=O)oc2c1`, the growth is 42.8% (inactive). The result for `OB1OCc2cc(/C=C/c3cccc(C(F)(F)F)c3)ccc21` reads 5.08% (active).

The values are drawn from PubChem BioAssay (NCI).
